Compounds with a hit are over-represented: about 0.9% of the library has one in this group of screens.
APEX1 inh = qHTS Assay for Inhibitors of the Human Apurinic/apyrimidinic Endonuclease 1 (APE1); DNA repair nuclease/redox regulator APEX1 (Homo sapiens), P27695; recombinant APE1, TAMRA/BHQ-2 abasic DNA cleavage fluorescence; Potency, µM (doses to about 65.8 µM), actives largely listed as inhibitors; 350,000 tested, 0.35% active; AID 2517, 2012; note: nearly all actives have a fitted effect of over 55% in size
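Substrate: short duplex with […] THF abasic site, 5'-TAMRA and 3'-BHQ-2, 50 nM final. APE1 at 0.75 nM, preincubated 15 min RT with compound. Fluorescence increase from first to third read measured activity.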
BLM inh = qHTS Assay for Inhibitors of Bloom's syndrome helicase (BLM). Potency, µM (highest dose often 56.1 µM), hits mostly inhibitors. recombinant BLM DNA unwinding, fluorescence dequenching. 350,000 tested, 0.2% active. RecQ-like DNA helicase BLM (Homo sapiens), P54132; note: nearly all actives have a fitted effect of over 35% in size
GoLoco inh red = qHTS Assay for Inhibitors of RGS12 GoLoco Motif Activity (Red Fluorophore) | Gai1:RGS12 GoLoco peptide FP, rhodamine, 10 min | Guanine nucleotide-binding protein G(i) subunit alpha-1 (Homo sapiens), P63096 | 230,000 tested, 0.44% active | Potency, µM (doses to about 61.6 µM), hits mostly inhibitors; active = well fitted inhibition curve with a large enough effect, not every such curve was filed as active; inactive = no such curve, though single readings can be large or run the other way; note: nearly all actives have a fitted effect of over 30% in size
TRb SRC2 PPI = qHTS for Inhibitors of the Interaction of Thyroid Hormone Receptor and Steroid Receptor Coregulator 2 | Thyroid hormone receptor beta (Homo sapiens), P10828 | Potency, µM (doses to about 106 µM), most hits filed as inhibitors | 280,000 tested, 0.065% active | AID 1469, 2008 | TRbeta-SRC2 peptide binding, fluorescence polarization; receptor liganded with 1 µM T3; note: nearly all actives have a fitted effect of over 50% in size
Target sequence (P10828 whole entry, looked up): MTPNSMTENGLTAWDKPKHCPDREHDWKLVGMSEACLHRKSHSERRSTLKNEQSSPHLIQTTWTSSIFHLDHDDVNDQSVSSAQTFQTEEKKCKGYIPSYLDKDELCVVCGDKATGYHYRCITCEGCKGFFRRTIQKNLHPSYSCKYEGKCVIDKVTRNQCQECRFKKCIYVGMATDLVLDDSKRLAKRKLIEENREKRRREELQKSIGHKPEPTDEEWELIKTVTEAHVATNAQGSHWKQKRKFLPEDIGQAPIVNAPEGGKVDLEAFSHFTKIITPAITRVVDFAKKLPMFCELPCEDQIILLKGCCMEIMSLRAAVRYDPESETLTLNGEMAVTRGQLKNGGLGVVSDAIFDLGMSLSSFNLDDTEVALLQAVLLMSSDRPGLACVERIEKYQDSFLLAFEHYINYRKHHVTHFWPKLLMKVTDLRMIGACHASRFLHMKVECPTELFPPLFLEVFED
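Read-out is fluorescence polarization (555 nm excitation, 632 nm emission) of a Texas Red SRC2 coactivator peptide; loss of signal reflects blocked binding to human TRb ligand-binding domain in the presence of 1 uM T3.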
RECQ1 inh-1 = qHTS Assay for Inhibitors of RecQ-Like Dna Helicase 1 (RECQ1). RECQ1 DNA unwinding, red fluorescence kinetic read. AID 2549, 2010. Potency, µM (doses to about 57.3 µM), actives largely listed as inhibitors. 240,000 tested, 0.54% active; note: nearly all actives have a fitted effect of over 30% in size
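RECQ1T1 50 nM; forked duplex (20 bp + 30-nt ss tails) 200 nM, ATP 2 mM final; pH 8.0, 2 mM MgCl2, 2.5 ug/ml poly(dI-dC); 15 min compound preincubation; discontinuous kinetic read over 2 h at RT.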
TR SRC2 fluor cs = Total Fluorescence Counterscreen for Inhibitors of the Interaction of Thyroid Hormone Receptor and Steroid Receptor Coregulator 2. Potency, µM (highest dose often 106 µM). 280,000 tested, 0.29% active. TRb/SRC2 Texas Red total fluorescence interference; active = well fitted curve in either direction with a large enough effect; inconclusive = small, poorly fitted or top-dose-only effect
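Flags fluorescent or light-absorbing compounds by total fluorescence, S + 2P, at 555 nm excitation and 632 nm emission. Mixture: 20 nM Texas Red SRC2 peptide, 0.6 uM human TRb LBD, 1 uM T3, 5% DMSO; compound exposure 5 h at ambient temperature.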
RECQ1 conf = Confirmation qHTS Assay for Inhibitors of RecQ-Like Dna Helicase 1 (RECQ1). shares compounds with RECQ1 inh-1. RECQ1 helicase DNA unwinding, fluorescence. Potency, µM (top dose mostly 229 µM), hits mostly inhibitors. 610 tested, 28% active; note: nearly all actives have a fitted effect of over 45% in size
ADP FP counter = Counterscreen for RECQ1 Inhibitors: ADP Fluorescence Polarization Displacement Assay | shares compounds with RECQ1 inh-1 | ADP fluorescence polarization displacement counterscreen | Potency, µM (titrated, usually from 228 µM), usual class: inhibitors | 530 tested, 27% active | AID 2711, 2010; note: nearly all actives have a fitted effect of over 45% in size
RECQ1 inh-2 = Confirmation qHTS Assay for Inhibitors of RecQ-Like Dna Helicase 1 (RECQ1) - Round 2 Cherry Picks; shares compounds with RECQ1 inh-1; recombinant RECQ1 DNA unwinding, red fluorescence; Potency, µM (highest dose often 119 µM), most hits filed as inhibitors; 1,100 tested, 15% active; AID 504841, 2011; note: nearly all actives have a fitted effect of over 50% in size
Each line names hits and unclear results; the compound was inactive in the other large screens (follow-up assays come after a bar, where shown); [ ] = another dose, or the depositor's remark. Unless noted, calls come from the whole dose curve; as a rule, active = well fitted curve in the direction sought with a large enough effect; inconclusive = small, poorly fitted or top-dose-only effect, or another doubt; inactive = no such curve, though single readings can be large; an effect the other way counts as inactive or inconclusive.

CC(C)(C)C1CCc2c(sc3nc(-c4cc5ccccc5oc4=O)[nH]c(=O)c23)C1 (stereo unspecified)	none (no result: APEX1 inh, GoLoco inh red, RECQ1 inh-1)
C[N+](C)(C)CCCCCC[N+](C)(C)C	none
COC(=O)Nc1ccc(S(=O)(=O)N2CCCCC2C(=O)NCc2ccco2)cc1 (stereo unspecified)	none | RECQ1 conf inactive | ADP FP counter inactive
C=C1c2cccc(O)c2C(O)=C2C(=O)[C@]3(O)C(O)=C(C(N)=O)C(=O)[C@@H](N(C)C)[C@@H]3[C@@H](O)[C@H]12	APEX1 inh 2.5µM, RECQ1 inh-1 7.9µM, TR SRC2 fluor cs 32µM[quencher] | RECQ1 conf inconclusive | ADP FP counter 7.1µM | RECQ1 inh-2 inactive
CCN(CC)c1nn2c(=O)c(C(=O)NCc3ccc(N(C)C)cc3)cnc2s1	none (no result: APEX1 inh, GoLoco inh red, RECQ1 inh-1)
O=C(O)CCN1C(=O)/C(=C/c2cn(-c3ccccc3)nc2-c2cccs2)SC1=S	none
O=C(Cn1ncc(Cl)c(Cl)c1=O)N1CCN(Cc2ccccc2)CC1	RECQ1 inh-1 32µM | RECQ1 inh-2 inactive
Cc1ccc(S(=O)(=O)N2CCCCC2C(=O)NCc2ccco2)cc1 (stereo unspecified)	none
CC(=O)OC1CC(OC(C)=O)[C@]2(C)C(CC(OC(C)=O)[C@]3(C)C2CC[C@@]2(C)C(c4ccoc4)OC(=O)C4O[C@]432)C1(C)C (stereo partly specified)	none
CCOC(=O)N1CCN([N+]([O-])=NOc2cc(O/N=[N+](\[O-])N(CC)CC)c([N+](=O)[O-])cc2[N+](=O)[O-])CC1	none (no result: GoLoco inh red)
Cc1ccc(C)c(NC(=O)C(=O)NCCc2csc(-c3cccc(F)c3)n2)c1	none (no result: APEX1 inh, GoLoco inh red, RECQ1 inh-1)
COc1nc(Cl)cn(-c2ccc(C)cc2)c1=O	none
COc1ccc2[nH]cc(CCNc3ccnc(-c4ccc(N(C)C)cc4)n3)c2c1	APEX1 inh inconclusive (no result: TRb SRC2 PPI, TR SRC2 fluor cs)
O=P1(O)Oc2c(c(-c3ccccc3)cc3ccccc23)-c2c(-c3ccccc3)cc3ccccc3c2O1	RECQ1 inh-1 inconclusive | RECQ1 inh-2 inconclusive
Cc1cc2c(=O)n(Cc3ccco3)c(SCC(=O)c3ccc(Cl)s3)nc2s1	RECQ1 inh-1 inconclusive | RECQ1 inh-2 inactive
CCOC(=O)c1cc(-c2ccccc2)sc1NC(=O)CN1C(=O)NC(CC)(c2ccc(F)cc2)C1=O (stereo unspecified)	RECQ1 inh-1 32µM | RECQ1 inh-2 inactive
CC1CCC2(CC1)NC(=O)N(CC(=O)Nc1sc3c(c1C(N)=O)CCC3)C2=O (stereo unspecified)	APEX1 inh inconclusive, BLM inh inconclusive, RECQ1 inh-1 32µM | RECQ1 inh-2 inconclusive
Cc1cc(=O)c2c(O)c3c(O)cc(=O)c4c3c3c(cc(O)c1c23)C(C)(C)C=4O	BLM inh 7.1µM, GoLoco inh red 0.63µM, RECQ1 inh-1 1.8µM, TR SRC2 fluor cs inconclusive | RECQ1 conf active | ADP FP counter 0.32µM | RECQ1 inh-2 inactive
Cc1cc(C)c2nc(-c3ccccn3)cc(C(=O)Nc3ccc(S(=O)(=O)Nc4cc(C)on4)cc3)c2c1	APEX1 inh inconclusive, BLM inh inconclusive, TRb SRC2 PPI inconclusive, RECQ1 inh-1 25µM | RECQ1 inh-2 inconclusive
O=C(O)CSc1nc2sc3c(c2c(=O)n1Cc1ccccc1)CCCCC3	none (no result: GoLoco inh red, TRb SRC2 PPI, RECQ1 inh-1, TR SRC2 fluor cs)
CN(C)c1ccc(-c2nc(-c3ccco3)no2)cc1[N+](=O)[O-]	none (no result: APEX1 inh, GoLoco inh red, RECQ1 inh-1)
O=C1/C(=C\c2ccc(O)c(O)c2)Oc2cc(O)ccc21	APEX1 inh inconclusive, RECQ1 inh-1 20µM, TR SRC2 fluor cs inconclusive (no result: GoLoco inh red) | RECQ1 inh-2 56µM
CN1CCN(C(CNC(=O)C(=O)Nc2ccccc2)c2ccc3c(c2)OCO3)CC1 (stereo unspecified)	none (no result: APEX1 inh, GoLoco inh red, RECQ1 inh-1)
Cc1ccc2c(c1)N(C(=O)N1CCC(C(=O)Nc3cccc(F)c3)CC1)CCO2	none (no result: APEX1 inh, GoLoco inh red, RECQ1 inh-1)
C=C1c2cccc(O)c2C(O)=C2C(=O)[C@]3(O)C(O)=C(C(N)=O)C(=O)C(N(C)C)C3C(O)C12 (stereo partly specified)	APEX1 inh 4µM, RECQ1 inh-1 8.9µM, TR SRC2 fluor cs 40µM[quencher] | RECQ1 conf inconclusive | ADP FP counter 7.9µM | RECQ1 inh-2 inactive
CC(C)OCCCNC(=O)CN1C(=O)c2ccccc2Sc2ncccc21	none (no result: APEX1 inh, GoLoco inh red, RECQ1 inh-1)
CCn1c(NN)nc2sc3c(c2c1=O)CCC3	RECQ1 inh-1 inconclusive | RECQ1 inh-2 inactive
O=C1CCCC/C1=C\Nc1ccc(O)cc1	APEX1 inh inconclusive, TRb SRC2 PPI 45µM, RECQ1 inh-1 inconclusive, TR SRC2 fluor cs inconclusive | RECQ1 inh-2 inactive
COc1ccc2nc(NC(=O)C3CCCN(S(=O)(=O)c4cccc5nonc45)C3)sc2c1 (stereo unspecified)	none
Cc1cc(-c2csc(NC(=O)c3ccc(=O)n(C)n3)n2)c(C)n1CC1CCCO1 (stereo unspecified)	BLM inh inconclusive, RECQ1 inh-1 inconclusive | RECQ1 inh-2 inactive
NC(=O)c1sc2nc3c(c(-c4ccco4)c2c1N)CCC3	none
O=c1c(-c2ccc([N+](=O)[O-])cc2)coc2c(O)c(O)ccc12	APEX1 inh inconclusive, RECQ1 inh-1 8.9µM | RECQ1 inh-2 inconclusive

High-throughput results (PubChem BioAssay)
